Measurements taken from PubChem BioAssay (Tox21).
Records with an inconclusive call do not appear. Entries that show only a call come without a potency. The source holds several records for some structures; these can differ, active in one and inactive in another. Activity calls are given as the source filed them. Unless noted, calls follow the shape of the full dose curve.

What was measured:
[1] = Nuclear factor erythroid 2-related factor 2/antioxidant responsive element (Nrf2/ARE) small molecule agonists: qHTS cell viability counter screen in human keratinocytes (AID 1919968; active = well fitted curve in the direction sought with a large enough effect in the repeat runs; an effect the other way counts as inactive or inconclusive; also: nearly all actives have a fitted effect of over 55% in size; also: potency is read from the fitted curve at half-maximal effect)
Method in brief: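 KeratinoSens cells (HaCaT keratinocytes stably carrying an ARE-luciferase reporter) were seeded at 1,500 cells/well and rested 5 h at 37 C/5% CO2. They were then exposed to compounds in DMSO for 23 h. Viability was read by CellTiter-Fluor fluorescence after 1 h.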

[2] = Nuclear factor erythroid 2-related factor 2/antioxidant responsive element (Nrf2/ARE) small molecule agonists: luciferase reporter gene qHTS assay in human keratinocytes (AID 1919969); also: nearly all actives have a fitted effect of over 35% in size; also: potency is read from the fitted curve at half-maximal effect
[3] = target: Gonadotropin-releasing hormone receptor (Homo sapiens) (UniProt P30968); assay: Human gonadotropin-releasing hormone receptor (GnRHR) small molecule agonists, calcium flux assay in GnRHR-HEK293 cells (AID 1920063); also: nearly all actives have a fitted effect of over 35% in size
Gonadotropin-releasing hormone receptor (Homo sapiens), sequence (P30968 whole entry, looked up): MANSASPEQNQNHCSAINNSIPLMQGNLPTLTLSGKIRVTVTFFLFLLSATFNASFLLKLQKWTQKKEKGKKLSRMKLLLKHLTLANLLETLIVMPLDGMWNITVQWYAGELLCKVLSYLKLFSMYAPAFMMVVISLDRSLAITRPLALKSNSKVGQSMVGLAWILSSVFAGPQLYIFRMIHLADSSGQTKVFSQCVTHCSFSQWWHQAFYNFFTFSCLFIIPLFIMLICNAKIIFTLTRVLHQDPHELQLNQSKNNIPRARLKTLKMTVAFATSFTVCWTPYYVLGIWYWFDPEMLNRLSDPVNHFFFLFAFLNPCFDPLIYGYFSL
Method in brief: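 HEK293 cells stably expressing human GnRHR were plated 18 h at 37 °C, loaded with calcium dye 1 h at 37 °C, then given compound in agonist mode; fluorescence (Ex/Em 480/540) read kinetically for 3 min at 1 s intervals.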

[4] = target: KiSS-1 receptor (Homo sapiens) (UniProt Q969F8); assay: Human kisspeptin (KISS1R) small molecule agonists, calcium flux assay in KISS1R-HEK293 cells (AID 1920064; active = well fitted curve in the direction sought with a large enough effect in the repeat runs; an effect the other way counts as inactive or inconclusive)
KiSS-1 receptor (Homo sapiens), sequence (Q969F8 whole entry, looked up): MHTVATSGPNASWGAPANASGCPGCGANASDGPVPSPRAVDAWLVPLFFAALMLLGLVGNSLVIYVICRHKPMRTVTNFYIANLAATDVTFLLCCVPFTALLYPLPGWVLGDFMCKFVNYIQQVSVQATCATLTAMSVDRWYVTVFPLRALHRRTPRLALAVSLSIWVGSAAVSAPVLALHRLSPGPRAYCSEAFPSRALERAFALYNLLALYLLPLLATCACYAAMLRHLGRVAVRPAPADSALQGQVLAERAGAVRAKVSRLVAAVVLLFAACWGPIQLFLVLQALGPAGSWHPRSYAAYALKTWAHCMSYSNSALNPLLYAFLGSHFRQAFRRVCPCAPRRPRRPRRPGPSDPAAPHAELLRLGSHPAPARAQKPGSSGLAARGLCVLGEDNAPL
Method in brief: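 HEK293 cells stably expressing human KISS1R were plated 18 h at 37 °C, loaded with calcium dye for 1 h at 37 °C, then given compound by pin tool. Fluorescence (Ex/Em 480/540) was read kinetically for 3 min.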

[5] = G protein-coupled receptor (GPCR) small molecule agonists, calcium flux assay: HEK293 wild type cell line counter screen (AID 1920065)
Method in brief: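 Cells were plated and cultured 18 h at 37 C/5% CO2, then loaded with calcium dye for 1 h at 37 C. Compounds in DMSO were pin-transferred in agonist mode, and fluorescence (Ex/Em 480/540) was read kinetically for 3 min at 1 s intervals.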

[6] = p53 small molecule agonists, cell-based qHTS assay with human liver microsomes (AID 1963577);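 also: p53 response element beta-lactamase reporter cells with liver microsomes plus NADPH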
Method in brief: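 Reporter activation was measured by LiveBLAzer fluorescence intensity in p53RE-bla cells, which had been exposed to compounds for 16 h at 37 C alongside 0.5 mg/mL human liver microsomes and 0.5 mg/mL NADPH (final concentrations).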

[7] = p53 small molecule agonists, cell-based qHTS assay with rat liver microsomes (AID 1963578)
Method in brief: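 Compound in DMSO added to p53RE-bla cells 5 h post-plating; rat microsomes/NADPH 0.5 mg/mL final; 16 h, 37 C; LiveBLAzer 2 h RT.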

[8] = p53 small molecule agonists, cell-based qHTS assay with human liver microsomes: qHTS cell viability counter screen (AID 1963579); also: nearly all actives have a fitted effect of over 45% in size
Method in brief: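 HLM-supplemented (0.5 mg/mL final) and NADPH-supplemented (0.5 mg/mL final) p53RE-bla cultures, 4,000 cells per well, were dosed with compounds in DMSO for 16 h at 37 C; luminescent ATP detection (CellTiter-Glo, 30 min, room temperature) quantified surviving cells.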

[9] = p53 small molecule agonists, cell-based qHTS assay with rat liver microsomes: qHTS cell viability counter screen (AID 1963580); also: nearly all actives have a fitted effect of over 45% in size
Method in brief: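 p53RE-bla HCT-116 cells were exposed 16 h at 37 C to compounds with rat liver microsomes (0.5 mg/mL) and NADPH (0.5 mg/mL). Viability was measured in the same wells as ATP content by CellTiter-Glo luminescence.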

[10] = p53 small molecule agonists, cell-based qHTS assay: qHTS cell viability counter screen (AID 1963581); also: nearly all actives have a fitted effect of over 45% in size
Method in brief: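 p53RE-bla HCT-116 cells were exposed to compounds for 16 h at 37 C; after the beta-lactamase FRET read in the same wells, CellTiter-Glo was added and luminescence (intracellular ATP) read after 30 min at room temperature.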

[11] = p53 small molecule agonists, cell-based qHTS assay (AID 1963582; active = well fitted activation curve with a large enough effect in the signal ratio in the repeat runs, not every such curve was filed as active; the % refers to the signal ratio)
Method in brief: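 p53RE-bla beta-lactamase reporter cells rested 5 h at 37 C/5% CO2, then received compounds in DMSO by pin transfer and were incubated 16 h at 37 C. LiveBLAzer B/G FRET substrate was loaded for 2 h at room temperature before fluorescence reading.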

[12] = cAMP Responsive Elements (CRE) small molecule agonists, cell-based qHTS assay (AID 1963590)
Method in brief: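 CRE-bla HEK 293T cells in DMEM with 10% dialyzed FBS, NEAA, pyruvate and 25 mM HEPES were plated 18 h at 37 C/5% CO2, then exposed to compounds in DMSO for 3 h before LiveBLAzer B/G FRET substrate addition.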

[13] = cAMP Responsive Elements (CRE) small molecule antagonists, cell-based qHTS assay (AID 1963591; active = well fitted inhibition curve with a large enough effect in the signal ratio in the repeat runs, not every such curve was filed as active; the % refers to the signal ratio)
Method in brief: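 CRE-bla HEK293T cells were plated 18 h at 37 °C/5% CO2, pinned with compound in DMSO, then stimulated with NKH477 at 0.25 uM final for 3 h. LiveBLAzer B/G FRET substrate was added and plates incubated 2 h at room temperature.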

[14] = target: Beta-2 adrenergic receptor (Homo sapiens) (UniProt P07550); assay: Adrenergic beta2 receptor (ADRB2) small molecule antagonists, cell-based qHTS assay (AID 1963592); also: series mostly up to about 92 µM; nearly all actives have a fitted effect of over 50% in size
Beta-2 adrenergic receptor (Homo sapiens), sequence (P07550 whole entry, looked up): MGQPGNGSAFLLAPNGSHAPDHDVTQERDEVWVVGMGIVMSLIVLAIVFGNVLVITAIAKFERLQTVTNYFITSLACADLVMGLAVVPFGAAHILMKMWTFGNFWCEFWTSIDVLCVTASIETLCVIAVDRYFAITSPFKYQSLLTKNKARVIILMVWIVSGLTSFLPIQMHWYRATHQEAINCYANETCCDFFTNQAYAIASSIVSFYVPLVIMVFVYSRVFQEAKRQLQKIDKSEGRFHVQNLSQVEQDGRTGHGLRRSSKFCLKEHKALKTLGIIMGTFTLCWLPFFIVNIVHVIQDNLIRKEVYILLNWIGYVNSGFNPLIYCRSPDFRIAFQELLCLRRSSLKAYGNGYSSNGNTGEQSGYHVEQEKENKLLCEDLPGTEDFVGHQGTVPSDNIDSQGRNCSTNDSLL
Method in brief: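 Cells (CHO, stable ADRB2 overexpression) incubated 18-20hr at 37C; compounds added from DMSO; agonist mix (1nM isoproterenol, 100uM IBMX, 25uM Ro-20-1724) added; 0.5hr RT; d2-cAMP and anti-cAMP-cryptate added; 1hr RT; 665/615 nm read.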

[15] = target: D(2) dopamine receptor (Homo sapiens) (UniProt P14416); assay: Dopamine D2 receptor (DRD2) small molecule agonists, cell-based qHTS assay (AID 1963594); also: nearly all actives have a fitted effect of over 35% in size
D(2) dopamine receptor (Homo sapiens), sequence (P14416 whole entry, looked up): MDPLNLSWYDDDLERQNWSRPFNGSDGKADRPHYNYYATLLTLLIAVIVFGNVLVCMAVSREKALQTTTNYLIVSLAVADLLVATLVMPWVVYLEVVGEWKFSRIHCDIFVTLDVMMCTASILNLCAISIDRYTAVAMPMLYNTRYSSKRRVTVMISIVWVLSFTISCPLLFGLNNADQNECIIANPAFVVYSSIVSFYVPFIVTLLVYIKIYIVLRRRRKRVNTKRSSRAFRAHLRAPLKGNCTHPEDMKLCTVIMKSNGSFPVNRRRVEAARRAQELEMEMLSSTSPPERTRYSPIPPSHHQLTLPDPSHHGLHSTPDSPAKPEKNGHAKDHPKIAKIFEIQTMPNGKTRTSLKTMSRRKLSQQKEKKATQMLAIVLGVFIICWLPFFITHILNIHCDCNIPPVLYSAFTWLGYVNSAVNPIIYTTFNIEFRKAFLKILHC
Method in brief: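 HEK293 cells stably expressing human DRD2, pre-treated with PDE inhibitor Ro20-1724 (0.1 mM final) and compound 10 min at room temperature, then stimulated with NKH477 (200nM […]) for 30 min. cAMP read by HTRF (665/620 nm).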

[16] = target: D(2) dopamine receptor (Homo sapiens) (UniProt P14416); assay: Dopamine D2 receptor (DRD2) small molecule antagonists, cell-based qHTS assay (AID 1963595; active = well fitted inhibition curve with a large enough effect in the signal ratio in the repeat runs, with a control signal flat; the % refers to the signal ratio)
Method in brief: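 Human DRD2 antagonist qHTS measuring cAMP by HTRF. The cells are exposed to compound for 10 min, then to NKH477 (200 nM) and quinpirole (12 nM) for 30 min at RT, with Ro20-1724 (0.1 mM) present throughout.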

[17] = target: Beta-2 adrenergic receptor (Homo sapiens) (UniProt P07550); assay: Adrenergic beta2 receptor (ADRB2) small molecule agonists, cell-based qHTS assay (AID 1963593);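 also: CHO cells stably overexpressing human ADRB2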
Method in brief: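 CHO cells stably over-expressing ADRB2 were plated overnight at 37C, then dosed with compounds plus a stimulation mix containing 100uM IBMX and 25uM Ro-20-1724 for 0.5hr at room temperature. cAMP was measured by HTRF competition, 1hr.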

[18] = target: Muscarinic acetylcholine receptor M1 (Homo sapiens) (UniProt P11229); assay: Cholinergic receptor muscarinic 1 (CHRM1) small molecule antagonists, cell-based qHTS assay (AID 1963588); also: nearly all actives have a fitted effect of over 40% in size
Muscarinic acetylcholine receptor M1 (Homo sapiens), sequence (P11229 whole entry, looked up): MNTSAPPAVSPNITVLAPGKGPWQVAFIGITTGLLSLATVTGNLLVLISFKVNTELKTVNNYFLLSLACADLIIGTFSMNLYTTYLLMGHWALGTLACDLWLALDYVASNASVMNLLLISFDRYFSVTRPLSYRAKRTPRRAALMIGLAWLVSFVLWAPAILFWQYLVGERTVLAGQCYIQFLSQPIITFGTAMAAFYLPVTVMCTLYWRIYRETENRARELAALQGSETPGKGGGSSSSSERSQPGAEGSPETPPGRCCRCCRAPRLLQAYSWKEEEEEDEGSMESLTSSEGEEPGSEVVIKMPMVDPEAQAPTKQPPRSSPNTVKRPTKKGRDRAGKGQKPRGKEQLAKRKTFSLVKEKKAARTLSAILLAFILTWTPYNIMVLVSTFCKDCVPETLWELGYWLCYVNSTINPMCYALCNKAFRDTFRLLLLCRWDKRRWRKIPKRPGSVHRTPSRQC
Method in brief: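 CHRM1-CHO calcium-flux assay, antagonist mode. Cells were seeded 18 h, dye-loaded 1 h at 37 C and given compound for 5 min at RT, then acetylcholine was added at 50nM. FDSS fluorescence was read 3 min; 15 concentrations, three runs.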

[19] = target: Muscarinic acetylcholine receptor M1 (Homo sapiens) (UniProt P11229); assay: Cholinergic receptor muscarinic 1 (CHRM1) small molecule agonists, cell-based qHTS assay (AID 1963589); also: nearly all actives have a fitted effect of over 35% in size
Method in brief: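 CHO cells stably expressing human CHRM1, seeded 18 h at 37 C/5% CO2, dye-loaded 1 h at 37 C, then given compound in agonist mode; intracellular calcium fluorescence read kinetically at 1 s intervals. Fifteen concentrations, three independent runs.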

Compound | Potency [1] | Potency [2] | Potency [3] | Potency [4] | Potency [5] | Potency [6] | Potency [7] | Potency [8] | Potency [9] | Potency [10] | Potency [11] | Potency [12] | Potency [13] | Potency [14] | Potency [15] | Potency [16] | Potency [17] | Potency [18] | Potency [19]
NC(=O)NO | inactive | inactive | inactive | inactive | inactive | inactive | inactive | inactive | inactive | inactive | inactive | inactive | inactive | inactive | inactive | inactive |  |  | 
CC1=NN(c2ccccc2)C(=O)C1 | inactive | inactive | inactive | inactive | inactive | inactive | inactive | inactive | inactive | inactive | inactive | inactive | inactive | inactive | inactive | inactive | inactive |  | 
Cc1c(N(C)CS(=O)(=O)O)c(=O)n(-c2ccccc2)n1C | inactive | inactive | inactive | inactive | inactive | inactive | inactive | inactive | inactive | inactive | inactive | inactive | inactive | inactive | inactive | inactive |  |  | 
Cc1ncc([N+](=O)[O-])n1CCO | inactive | inactive | inactive | inactive | inactive | inactive | inactive | inactive | inactive | inactive | inactive | inactive | inactive | inactive | inactive | inactive |  |  | 
Cc1cccc(O)c1C | inactive | inactive | inactive | inactive | inactive | inactive | inactive | inactive | inactive | inactive | inactive |  | inactive | inactive |  | inactive |  | inactive | inactive
CC1(C)O[C@@H]2C[C@H]3[C@@H]4CCC5=CC(=O)C=C[C@]5(C)[C@@]4(F)[C@@H](O)C[C@]3(C)[C@]2(C(=O)CO)O1 | inactive | inactive | inactive | inactive | inactive | inactive | inactive | inactive | inactive | inactive | inactive | inactive | inactive | inactive | inactive | inactive |  |  | 
CN(C)C=O | inactive | inactive | inactive | inactive | inactive | inactive | inactive | inactive | inactive | inactive | inactive | inactive | inactive | inactive | inactive | inactive | inactive |  | 
O=CCCCC=O | inactive | 52.5 µM (active) and inactive | inactive | inactive | inactive | inactive | inactive | inactive | inactive | inactive | inactive |  |  | inactive | inactive | inactive | inactive | inactive | inactive
CCCCCCc1ccc(O)cc1O | 48.7 µM (active) and inactive | inactive | inactive | inactive | inactive | inactive | inactive | inactive | inactive | inactive | inactive | inactive | inactive | inactive | inactive | inactive | inactive | inactive | inactive
CCOC(N)=O | inactive | inactive | inactive | inactive | inactive | inactive | inactive | inactive | inactive | inactive | inactive | inactive | inactive | inactive | inactive | inactive | inactive |  | 
NS(=O)(=O)c1cc2c(cc1Cl)NCNS2(=O)=O | inactive | inactive | inactive | inactive | inactive | inactive | inactive | inactive | inactive | inactive | inactive | inactive | inactive | inactive |  | inactive | inactive |  | 
CN/C(=C\[N+](=O)[O-])NCCSCc1csc(CN(C)C)n1 | inactive | inactive | inactive | inactive | inactive | inactive | inactive | inactive | inactive | inactive | inactive | inactive | inactive | inactive | inactive |  | inactive |  | 
CCCOC(=O)NCCCN(C)C | inactive | inactive | inactive | inactive | inactive | inactive | inactive | inactive | inactive | inactive | inactive | inactive | inactive | inactive | inactive | inactive | inactive | inactive | 
CCN(CC)CCOC(=O)c1ccc(N)cc1 | inactive | inactive | inactive | inactive | inactive | inactive | inactive | inactive | inactive | inactive | inactive | inactive | inactive | inactive |  | inactive |  |  | 
OC[C@@H](O)[C@@H](O)[C@H](O)[C@@H](O)CO | inactive | inactive | inactive | inactive | inactive | inactive | inactive | inactive | inactive | inactive | inactive | inactive | inactive | inactive | inactive | inactive | inactive |  | 
